The term inhibition denotes the drop in the measured response relative to a control, in per cent.

Inhibition data for 3 compounds are collected here from PubChem BioAssay AID602385 (Sanford-Burnham Center for Chemical Genomics, 2012).

Out of some 2,300 compounds screened, about 180 (7.8%) were called active.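 The calls were made as follows: active = average inhibition of at least 30% in the single-concentration confirmation test; inactive = the rest.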 The sample as a whole holds a higher share of actives than the screen did.

In the assay the target is DNA (cytosine-5)-methyltransferase 1 (Homo sapiens) (UniProt P26358). The assay is described as follows: inhibition of human DNMT1, hit confirmation – biochemical, molecular beacon, fluorescence, single concentration (AID 602385). The following applies: DNMT1 molecular beacon HinP1I cleavage, at 10 µM, hits give high values.
Chain of DNA (cytosine-5)-methyltransferase 1 (Homo sapiens) (P26358 504-1616 limits assumed): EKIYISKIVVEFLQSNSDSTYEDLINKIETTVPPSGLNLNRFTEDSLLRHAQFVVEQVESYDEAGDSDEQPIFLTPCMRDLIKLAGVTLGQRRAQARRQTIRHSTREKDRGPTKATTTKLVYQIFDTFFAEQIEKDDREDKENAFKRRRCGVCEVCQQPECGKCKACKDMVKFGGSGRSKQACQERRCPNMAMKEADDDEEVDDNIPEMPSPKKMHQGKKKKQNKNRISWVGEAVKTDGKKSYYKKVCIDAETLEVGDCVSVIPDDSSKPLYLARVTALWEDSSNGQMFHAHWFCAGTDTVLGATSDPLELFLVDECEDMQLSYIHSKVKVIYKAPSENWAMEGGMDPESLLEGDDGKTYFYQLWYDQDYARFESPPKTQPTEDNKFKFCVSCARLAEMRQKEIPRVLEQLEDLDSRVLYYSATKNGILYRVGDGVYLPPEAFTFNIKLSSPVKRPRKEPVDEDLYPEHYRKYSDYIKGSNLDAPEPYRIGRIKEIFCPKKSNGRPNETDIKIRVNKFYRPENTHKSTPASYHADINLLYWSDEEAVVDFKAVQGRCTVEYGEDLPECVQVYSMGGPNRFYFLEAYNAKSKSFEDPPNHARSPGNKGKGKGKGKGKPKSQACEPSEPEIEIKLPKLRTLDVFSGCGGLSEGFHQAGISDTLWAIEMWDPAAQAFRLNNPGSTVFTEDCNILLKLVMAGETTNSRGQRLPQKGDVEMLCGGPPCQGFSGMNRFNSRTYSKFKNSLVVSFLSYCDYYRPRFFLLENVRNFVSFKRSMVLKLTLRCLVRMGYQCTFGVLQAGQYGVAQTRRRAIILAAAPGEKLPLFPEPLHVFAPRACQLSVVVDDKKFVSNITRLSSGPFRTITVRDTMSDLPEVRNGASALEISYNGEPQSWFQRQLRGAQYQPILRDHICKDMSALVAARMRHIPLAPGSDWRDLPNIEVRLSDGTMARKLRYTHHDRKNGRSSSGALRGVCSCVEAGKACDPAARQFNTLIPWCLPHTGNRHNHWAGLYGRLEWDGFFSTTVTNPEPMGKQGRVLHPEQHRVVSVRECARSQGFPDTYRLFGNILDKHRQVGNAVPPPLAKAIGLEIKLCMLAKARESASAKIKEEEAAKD
For the compound `Cc1c(C(=O)O)cccc1-n1c(C)cc(/C=C2\C(=O)NC(=O)N(c3ccc4c(c3)OCO4)C2=O)c1C`, the inhibition was 35.1% (active). For the compound `O=C1NC(=O)N(Cc2ccco2)C(=O)/C1=C\c1ccc(-c2ccc(F)cc2)o1`, the inhibition was 8.93% (inactive). `CC1=C(C(=O)Nc2ccccc2)SCCO1`: the inhibition was 6.68% (inactive).
